Data published in PubChem BioAssay (EPA / NIEHS).
Records with an inconclusive call do not appear. More than one record can exist for a structure, and the calls need not agree. Calls of active or inactive are those of the source. Rule for the calls, unless noted: active = hit-call score of the fitted dose curve at least 0.9, where 1 is the maximum; inconclusive = response in the unintended direction; inactive = score below 0.9.

Experiments:
[1] = target: Retinoic acid receptor RXR-alpha (Homo sapiens) (UniProt P19793); assay: ATG_RXRa_TRANS: Attagene TRANS-FACTORIAL HepG2 Assay for human Retinoid X Receptor alpha (RXRa) (AID 2283012)
How it was run: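 Cells (HepG2) carried transiently transfected GAL4-responsive reporter units. Following a 24 h chemical incubation, reporter mRNA induction was read via RT-PCR fragment analysis; DMSO served as negative control and baseline.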

[2] = target: human Retinoid X Receptor beta (RXRb), RXRB (gene 6257) (UniProt P28702); assay: ATG_RXRb_TRANS: Attagene TRANS-FACTORIAL HepG2 Assay for human Retinoid X Receptor beta (RXRb) (AID 2283013)
How it was run: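 Multiplexed TRANS reporter assay in HepG2; 24 h dosing; reporter mRNA by RT-PCR/CE fluorescence; gain-of-signal relative to DMSO.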

[3] = target: human Thyroid Receptor alpha (THRa1), THRA (gene 7067) (UniProt P10827); assay: ATG_THRa1_TRANS: Attagene TRANS-FACTORIAL HepG2 Assay for human Thyroid Receptor alpha (THRa1) (AID 2283014)
How it was run: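 Reporter transcript induction, read by capillary electrophoresis of 6-FAM-labelled RT-PCR products, reflects activity of a transfected THRa1-Gal4 fusion in HepG2 liver cells. Cells were dosed for 24 h; activity was fitted in the positive direction against DMSO.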

[4] = target: human Vitamin D Receptor (VDR), VDR (gene 7421) (UniProt P11473); assay: ATG_VDR_TRANS: Attagene TRANS-FACTORIAL HepG2 Assay for human Vitamin D Receptor (VDR) (AID 2283022)
How it was run: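 Steps: transfect HepG2 with GAL4-UAS-driven reporter constructs; dose compounds 24 h; isolate RNA, reverse-transcribe, PCR-amplify with 6-FAM-labelled primer extension and HpaI digestion; quantify fragments by capillary electrophoresis relative to DMSO.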

[5] = read-out: Interleukin-1 alpha (IL1a), IL1A (gene 3552); assay: BSK_BE3C_IL1a: BioMAP Diversity Plus: BE3C Assay for Interleukin-1 alpha (IL1a) Biomarker Activity (AID 2283016; active = hit-call score of the fitted dose curve at least 0.9, where 1 is the maximum; inactive = score below 0.9); conditions: primary human bronchial epithelial cells; actives raise or lower the signal
How it was run: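 Cultures of primary human bronchial epithelial cells receive test chemical. After 24 h, IL-1a is quantified by ELISA, while parallel wells are fixed in TCA and SRB-stained for total protein. Changes in either direction are fitted relative to DMSO.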

[6] = read-out: Monocyte Chemoattractant Protein-1 (MCP1), CCL2 (gene 6347); assay: BSK_3C_MCP1: BioMAP Diversity Plus: 3C Assay for Monocyte Chemoattractant Protein-1 (MCP1) Biomarker Activity (AID 2283017; active = hit-call score of the fitted dose curve at least 0.9, where 1 is the maximum; inactive = score below 0.9); conditions: primary human endothelial cells (HUVEC); actives raise or lower the signal
How it was run: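 ELISA read-out of MCP-1 from human umbilical vein endothelial cell cultures harvested 24 h post-dosing. Gain or loss of signal was fitted relative to DMSO.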

[7] = read-out: Monocyte Chemoattractant Protein-1 (MCP1), CCL2 (gene 6347); assay: BSK_4H_MCP1: BioMAP Diversity Plus: 4H Assay for Monocyte Chemoattractant Protein-1 (MCP1) Biomarker Activity (AID 2283018; active = hit-call score of the fitted dose curve at least 0.9, where 1 is the maximum; inactive = score below 0.9); conditions: primary human endothelial cells (HUVEC); actives raise or lower the signal
How it was run: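 Readout: MCP-1 ELISA on compound-treated HUVEC, sampled 24 h post-dosing. Baseline and negative control DMSO; bidirectional fit. Overt toxicity checked alongside by sulforhodamine B protein staining at time of biomarker measurement.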

[8] = read-out: Human Leukocyte Antigen - DR isotype (HLADR), HLA-DRA (gene 3122); assay: BSK_3C_HLADR: BioMAP Diversity Plus: 3C Assay for Human Leukocyte Antigen - DR isotype (HLADR) Biomarker Activity (AID 2283019; active = hit-call score of the fitted dose curve at least 0.9, where 1 is the maximum; inactive = score below 0.9;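 note: ELISA of cell-surface HLA-DR on HUVEC 24 h after dosing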); conditions: primary human endothelial cells (HUVEC); actives raise or lower the signal
How it was run: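 ELISA readout of surface HLA-DR on human umbilical vein endothelium, taken 24 h after chemical treatment. Gain- and loss-of-signal were both fitted relative to DMSO.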

[9] = read-out: Interleukin-8 (IL8), CXCL8 (gene 3576); assay: BSK_3C_IL8: BioMAP Diversity Plus: 3C Assay for Interleukin-8 (IL8) Biomarker Activity (AID 2283020; active = hit-call score of the fitted dose curve at least 0.9, where 1 is the maximum; inactive = score below 0.9); conditions: primary human endothelial cells (HUVEC); actives raise or lower the signal
How it was run: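 Human vascular endothelial cells (umbilical vein) in the 3C system; IL-8 level detected by ELISA at 24 h post-dose, with DMSO as baseline.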

[10] = BSK_3C_SRB: Viability Assessment in the BioMAP Diversity Plus: 3C Assay (AID 2283023; active = hit-call score of the fitted dose curve at least 0.9, where 1 is the maximum; inactive = score below 0.9;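 note: fitted both ways against DMSO so a hit may be signal rise or drop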); conditions: primary human endothelial cells (HUVEC)
How it was run: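 Absorbance at 560 nm of sulforhodamine B-stained (0.1%) total protein served as a cytotoxicity readout in human umbilical vein endothelial cells, 24 h after chemical treatment. Signal was fitted bidirectionally relative to DMSO.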

[11] = read-out: Matrix Metallopeptidase 1 (MMP1), MMP1 (gene 4312); assay: BSK_BE3C_MMP1: BioMAP Diversity Plus: BE3C Assay for Matrix Metallopeptidase 1 (MMP1) Biomarker Activity (AID 2283024; active = hit-call score of the fitted dose curve at least 0.9, where 1 is the maximum; inactive = score below 0.9); conditions: primary human bronchial epithelial cells; actives raise or lower the signal
How it was run: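 Dose cells, wait 24 h, run MMP1 ELISA; cells are human bronchial epithelial primaries. Both increases and decreases relative to DMSO counted.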

[12] = BSK_3C_Vis: BioMAP Diversity Plus: 3C Assay for Morphology Visualization (AID 2283025; active = hit-call score of the fitted dose curve at least 0.9, where 1 is the maximum; inactive = score below 0.9;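 note: fitted both ways so gain or loss versus DMSO counts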); conditions: primary human endothelial cells (HUVEC)
How it was run: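 Endothelial cells from human umbilical vein were treated with test chemicals for 24 h and inspected by light microscopy for changes in cell conformation.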

[13] = read-out: Pselectin, SELP (gene 6403); assay: BSK_4H_Pselectin: BioMAP Diversity Plus: 4H Assay for Pselectin Biomarker Activity (AID 2283026; active = hit-call score of the fitted dose curve at least 0.9, where 1 is the maximum; inactive = score below 0.9); conditions: primary human endothelial cells (HUVEC); actives raise or lower the signal
How it was run: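 Human vascular endothelium from umbilical vein; P-selectin measured by ELISA at 24 h post-dose, with cytotoxicity checked by sulforhodamine B total-protein staining in parallel cultures (0.1% SRB after 10% TCA fixation, read at 560 nm).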

[14] = BSK_4H_SRB: Viability Assessment in the BioMAP Diversity Plus: 4H Assay (AID 2283027; active = hit-call score of the fitted dose curve at least 0.9, where 1 is the maximum; inactive = score below 0.9;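 note: cells exposed to compound for 24 h before staining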); conditions: primary human endothelial cells (HUVEC)
How it was run: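 Absorbance at 560 nm of SRB-stained total protein served as the viability read-out in confluent primary human umbilical vein endothelium 24 h after chemical treatment. Curves were fitted bidirectionally against DMSO as negative control.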

[15] = BSK_BE3C_SRB: Viability Assessment in the BioMAP Diversity Plus: BE3C Assay (AID 2283028; active = hit-call score of the fitted dose curve at least 0.9, where 1 is the maximum; inactive = score below 0.9); conditions: primary human bronchial epithelial cells
How it was run: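 Cells (human bronchial epithelial, primary) are treated with chemicals, and after 24 h the parallel cultures are fixed in 10% TCA. These are then stained with 0.1% SRB and read at 560 nm. Gain or loss of signal is fitted relative to DMSO.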

[16] = read-out: Thrombomodulin, THBD (gene 7056); assay: BSK_3C_Thrombomodulin: BioMAP Diversity Plus: 3C Assay for Thrombomodulin Biomarker Activity (AID 2283029; active = hit-call score of the fitted dose curve at least 0.9, where 1 is the maximum; inactive = score below 0.9); conditions: primary human endothelial cells (HUVEC); actives raise or lower the signal
How it was run: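 Thrombomodulin ELISA, human primary HUVEC, 24 h post-dose; data fitted in both directions relative to DMSO.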

[17] = read-out: Urokinase-type plasminogen activator receptor (uPAR), PLAUR (gene 5329); assay: BSK_4H_uPAR: BioMAP Diversity Plus: 4H Assay for Urokinase-type plasminogen activator receptor (uPAR) Biomarker Activity (AID 2283030; active = hit-call score of the fitted dose curve at least 0.9, where 1 is the maximum; inactive = score below 0.9); conditions: primary human endothelial cells (HUVEC); actives raise or lower the signal
How it was run: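 Cell-surface uPAR ELISA signal, measured 24 h after dosing human umbilical vein endothelial cells, was analyzed with bidirectional fitting relative to DMSO. Parallel SRB staining of total protein tracked overt cytotoxicity.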

[18] = read-out: E-selectin (Homo sapiens) (UniProt P16581); assay: BSK_3C_Eselectin: BioMAP Diversity Plus: 3C Assay for Eselectin Biomarker Activity (AID 2283015; active = hit-call score of the fitted dose curve at least 0.9, where 1 is the maximum; inactive = score below 0.9;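 note: cell surface E-selectin protein quantified by ELISA 24 h after dosing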); conditions: primary human endothelial cells (HUVEC); actives raise or lower the signal
How it was run: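 ELISA read-out of E-selectin on endothelial monolayers after 24 h chemical treatment. Human umbilical vein primary cells served as the system, with DMSO defining baseline activity for bidirectional fitting.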

Measured: AC50

Sequence of human Thyroid Receptor alpha (THRa1), THRA (gene 7067) (P10827 whole entry, looked up, the tested form may be a part): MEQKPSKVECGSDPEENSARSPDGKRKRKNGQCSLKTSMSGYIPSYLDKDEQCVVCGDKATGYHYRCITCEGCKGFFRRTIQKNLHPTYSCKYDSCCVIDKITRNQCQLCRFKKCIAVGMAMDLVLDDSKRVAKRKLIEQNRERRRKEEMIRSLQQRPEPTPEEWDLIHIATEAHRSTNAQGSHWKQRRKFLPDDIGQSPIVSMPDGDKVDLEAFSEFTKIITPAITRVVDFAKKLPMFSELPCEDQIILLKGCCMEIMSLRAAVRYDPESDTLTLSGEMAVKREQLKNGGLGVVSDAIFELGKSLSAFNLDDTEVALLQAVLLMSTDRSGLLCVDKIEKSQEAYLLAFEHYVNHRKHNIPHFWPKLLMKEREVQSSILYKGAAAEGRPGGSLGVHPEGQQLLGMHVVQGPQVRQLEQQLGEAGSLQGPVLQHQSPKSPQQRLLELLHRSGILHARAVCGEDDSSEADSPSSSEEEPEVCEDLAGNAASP
Sequence of human Retinoid X Receptor beta (RXRb), RXRB (gene 6257) (P28702 whole entry, looked up): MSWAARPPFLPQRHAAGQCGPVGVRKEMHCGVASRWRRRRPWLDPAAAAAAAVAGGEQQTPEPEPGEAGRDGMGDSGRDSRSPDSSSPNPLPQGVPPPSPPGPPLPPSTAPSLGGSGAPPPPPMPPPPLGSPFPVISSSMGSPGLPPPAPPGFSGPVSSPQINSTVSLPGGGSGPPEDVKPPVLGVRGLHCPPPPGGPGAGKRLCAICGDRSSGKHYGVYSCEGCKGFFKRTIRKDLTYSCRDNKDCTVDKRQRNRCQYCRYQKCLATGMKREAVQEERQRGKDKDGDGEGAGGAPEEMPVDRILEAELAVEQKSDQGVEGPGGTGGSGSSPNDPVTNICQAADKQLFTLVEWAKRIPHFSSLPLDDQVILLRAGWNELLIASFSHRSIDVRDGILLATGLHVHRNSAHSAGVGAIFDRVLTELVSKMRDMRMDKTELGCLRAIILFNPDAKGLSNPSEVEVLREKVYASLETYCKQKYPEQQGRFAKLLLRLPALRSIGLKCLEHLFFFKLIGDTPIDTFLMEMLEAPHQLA
Sequence of Retinoic acid receptor RXR-alpha (Homo sapiens) (P19793 whole entry, looked up, the tested form may be a part): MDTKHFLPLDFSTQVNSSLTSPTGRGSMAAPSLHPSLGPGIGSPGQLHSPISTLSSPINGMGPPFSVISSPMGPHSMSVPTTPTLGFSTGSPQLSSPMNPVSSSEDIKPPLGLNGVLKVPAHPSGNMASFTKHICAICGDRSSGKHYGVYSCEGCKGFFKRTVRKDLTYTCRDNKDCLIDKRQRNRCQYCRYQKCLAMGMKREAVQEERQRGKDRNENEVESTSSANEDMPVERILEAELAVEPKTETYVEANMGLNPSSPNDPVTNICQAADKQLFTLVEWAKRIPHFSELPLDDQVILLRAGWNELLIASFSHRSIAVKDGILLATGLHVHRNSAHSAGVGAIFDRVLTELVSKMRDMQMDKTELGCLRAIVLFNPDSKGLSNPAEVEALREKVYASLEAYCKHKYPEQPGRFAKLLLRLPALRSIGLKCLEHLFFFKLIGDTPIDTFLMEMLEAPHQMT
Sequence of human Vitamin D Receptor (VDR), VDR (gene 7421) (P11473 whole entry, looked up, the tested form may be a part): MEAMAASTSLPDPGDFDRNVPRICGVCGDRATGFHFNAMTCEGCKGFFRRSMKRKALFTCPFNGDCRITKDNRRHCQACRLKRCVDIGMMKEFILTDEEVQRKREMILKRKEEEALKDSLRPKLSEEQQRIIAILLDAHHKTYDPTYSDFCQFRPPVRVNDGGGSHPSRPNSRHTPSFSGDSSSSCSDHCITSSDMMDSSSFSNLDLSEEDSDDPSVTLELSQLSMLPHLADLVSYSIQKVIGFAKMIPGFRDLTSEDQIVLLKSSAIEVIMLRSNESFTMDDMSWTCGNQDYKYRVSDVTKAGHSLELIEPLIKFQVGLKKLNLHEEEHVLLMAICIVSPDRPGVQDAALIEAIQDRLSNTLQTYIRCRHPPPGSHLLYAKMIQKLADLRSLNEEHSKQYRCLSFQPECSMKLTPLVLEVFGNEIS
Sequence of E-selectin (Homo sapiens) (P16581 whole entry, looked up): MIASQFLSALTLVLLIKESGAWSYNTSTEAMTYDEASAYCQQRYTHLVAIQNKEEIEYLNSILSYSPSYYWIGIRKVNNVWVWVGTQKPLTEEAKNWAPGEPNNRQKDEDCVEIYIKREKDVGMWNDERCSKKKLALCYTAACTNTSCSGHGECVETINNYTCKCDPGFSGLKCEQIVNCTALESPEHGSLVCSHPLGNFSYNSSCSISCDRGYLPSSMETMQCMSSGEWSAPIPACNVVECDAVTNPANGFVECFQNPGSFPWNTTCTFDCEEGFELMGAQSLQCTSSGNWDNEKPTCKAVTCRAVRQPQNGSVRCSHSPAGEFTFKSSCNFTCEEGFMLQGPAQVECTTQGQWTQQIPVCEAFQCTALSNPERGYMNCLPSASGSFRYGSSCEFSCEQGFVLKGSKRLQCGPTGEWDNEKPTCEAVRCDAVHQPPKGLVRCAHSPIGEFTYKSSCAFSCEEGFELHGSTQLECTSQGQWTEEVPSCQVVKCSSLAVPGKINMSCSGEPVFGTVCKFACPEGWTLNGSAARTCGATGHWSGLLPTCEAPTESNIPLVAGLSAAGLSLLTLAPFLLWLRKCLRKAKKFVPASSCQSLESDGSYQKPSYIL

COC(=O)C(C)Oc1ccc(Oc2ncc(C(F)(F)F)cc2Cl)cc1 (stereo not given)
inactive: [1] | [2] | [3] | [4]

O=C(OCc1ccccc1)c1ccccc1O
inactive: [1] | [3] | [4]
active: [2] 50.1 µM

CCC(C)COC(=O)CC(C)C (stereo not given)
inactive: [1] | [2] | [3]

O=[N+]([O-])c1cc(N(CCO)CCO)ccc1NCCO
inactive: [1] | [2] | [3] | [4]

N#CCCCC(C#N)CCC#N (stereo not given)
inactive: [1] | [2] | [3]

O=C(C=Cc1ccccc1)OCCCc1ccccc1
active: [2] 66.6 µM
inactive: [1]

CCCCCCCCCCCCN1CCOCC1
active: [2] 42.8 µM
inactive: [1] | [3]

CC(C)(C)c1cccc(O)c1
active: [2] 66.4 µM
not listed: [3] | [18]
inactive: all other assays above

CCCCCC1CCC(=O)O1 (stereo not given)
inactive: [1] | [2]

CCCCCC1C(=O)CCC1CC(=O)OC (stereo not given)
inactive: [1] | [2] | [3]

CC(=O)CC(C)(C)C1CCCCC1
inactive: [1] | [2]

CCCCOCCOCCOCCO
inactive: [1] | [2]

CC(C)(C)C1CCC(O)CC1 (stereo not given)
inactive: [1] | [2] | [4]

CC1(C)[C@H](C=C(Cl)Cl)[C@H]1C(=O)OCc1cccc(Oc2ccccc2)c1
not listed: [18]
inactive: all other assays above

CCCCC(CC)COCCO (stereo not given)
active: [2] 100 µM
inactive: [1] | [3] | [4]

CCCOC(=O)CC
inactive: [1] | [2] | [3]

CC(=O)OCC=C(C)CCC=C(C)CCC=C(C)C
active: [2] 9.14 µM | [7] 3.97 µM
not listed: [3]
inactive: all other assays above

[Cl][Dy]([Cl])[Cl]
inactive: [1] | [2] | [3] | [4]

CC(=O)C1=C(C)[C@@H]2C[C@@]3(C1)[C@H](C)CC[C@H]3C2(C)C
inactive: [1] | [4]
active: [2] 21.4 µM

CCC(C)(CCCC(C)C)OC(C)=O (stereo not given)
inactive: [1] | [4]
active: [2] 64.8 µM

CCCCCCCCCCO[C@@H]1O[C@H](CO)[C@@H](O)[C@H](O)[C@H]1O
inactive: [2]

c1ccc(Cc2ccccc2)cc1
inactive: [1] | [2] | [4]

CC(C)=CC(=O)O
inactive: [1] | [4]

CCCCCCCC(=O)N(C)C
inactive: [1] | [3] | [4]

c1ccc(OCCOc2ccccc2)cc1
inactive: [1] | [5] | [6] | [7] | [8] | [9] | [4] | [10] | [11] | [13] | [14] | [15] | [16] | [17]
active: [11] 0.0654 µM

CCCCN(CCO)CCO
not listed: [2] | [12] | [18]
inactive: all other assays above

CN1CCc2cccc3c2[C@H]1Cc1ccc(O)c(O)c1-3
inactive: [1] | [2] | [4]

CC1=CC[C@@H]2C[C@H]1C2(C)C
inactive: [1] | [3] | [4]

C=CC(=O)OCCCCCC
inactive: [1] | [3]

CCCCCC(=O)O[C@]1(C(C)=O)CC[C@H]2[C@@H]3CCC4=CC(=O)CC[C@]4(C)[C@H]3CC[C@@]21C
inactive: [1] | [4]

CCCCCCCCCO
inactive: [1] | [2] | [4]

CC(CCO)CC(C)(C)C (stereo not given)
inactive: [1] | [2] | [4]

CC(C)CCOC(=O)CC(C)C
inactive: [1] | [4]
active: [2] 100 µM

Cc1ccncc1
inactive: [1] | [3] | [4]

CCC(C)(C)C1CCC(OC)CC1 (stereo not given)
inactive: [2] | [3]

O=S(=O)(O)CCCN1CCOCC1
inactive: [1] | [2] | [4]

Nc1ccc(O)c(N)c1
inactive: [2]

NC(=O)c1cnccn1
inactive: [1] | [2] | [4]

CCCc1ccc(N)cc1
inactive: [1] | [4]

OC[C@@H](O)[C@H](O)[C@@H](O)[C@@H](O)CO
inactive: [1] | [4]
active: [2] 54.2 µM

[Na+]
inactive: [2] | [3]

CCCCCCCCOC(=O)c1ccc(O)cc1
active: [2] 11.1 µM

CC1=CC(O)CC(C)(C)C1 (stereo not given)
inactive: [1] | [4]

Cc1cc(O)c2c(c1)C(=O)c1cc(O)cc(O)c1C2=O
inactive: [1]
active: [3] 12.6 µM

CC(C)N1C(=O)c2ccccc2C1=O
inactive: [2] | [3]

CC1=CC(C)C(C=O)C(C)C1 (stereo not given) (tested in a mixture with another compound)
not listed: [2] | [4] | [18]
inactive: all other assays above

C/C=C(\C)C(=O)OC/C=C(\C)CCC=C(C)C
inactive: [4]
active: [1] 30.7 µM | [2] 4.63 µM

C=C(C)C(=O)OCCOCCOC(=O)C(=C)C
inactive: [1] | [2] | [4]

CCCCC/C=C\C=C\C(=O)OCC
inactive: [1] | [4]

CC(=O)OC/C=C(C)/C=C/C=C(C)/C=C/C1=C(C)CCCC1(C)C
inactive: [1] | [4]

CCn1cc(C(=O)O)c(=O)c2ccc(C)nc21
not listed: [2] | [3] | [12] | [18]
inactive: all other assays above
